The campaign covered roughly 16,000 compounds. About 5,800 (36%) were called active. Not shown: some 23% with an inconclusive outcome. The list shows a part of the results. Values without a mark were called inactive. The call rests on the fitted dose curve; in most records, active means well fitted curve in the direction sought with a large enough effect; inconclusive means small, poorly fitted or top-dose-only effect, or effect the other way; inactive means no such curve, though single readings can be large or run the other way.
target: Cytochrome P450 2C19 (Homo sapiens) (UniProt P33261); test: Cytochrome panel assay with activity outcomes; conditions: recombinant CYP, pro-luciferin dealkylation, luminescence, p450-cyp2c19; series mostly up to 57.1 µM
Sequence (P33261 whole entry, looked up): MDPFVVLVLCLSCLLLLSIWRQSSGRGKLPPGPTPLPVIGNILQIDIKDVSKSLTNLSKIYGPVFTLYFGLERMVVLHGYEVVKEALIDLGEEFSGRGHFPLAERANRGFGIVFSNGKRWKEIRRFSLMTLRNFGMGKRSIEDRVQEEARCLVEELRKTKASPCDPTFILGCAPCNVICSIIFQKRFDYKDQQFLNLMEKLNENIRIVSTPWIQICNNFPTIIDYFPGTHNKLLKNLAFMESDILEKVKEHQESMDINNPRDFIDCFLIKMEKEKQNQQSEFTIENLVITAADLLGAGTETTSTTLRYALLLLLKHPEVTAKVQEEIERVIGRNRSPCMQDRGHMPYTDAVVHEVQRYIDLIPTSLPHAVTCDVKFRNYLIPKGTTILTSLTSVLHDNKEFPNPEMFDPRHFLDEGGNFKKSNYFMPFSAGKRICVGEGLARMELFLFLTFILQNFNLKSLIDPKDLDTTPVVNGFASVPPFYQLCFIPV
On the % scale 0 is the no-effect control and ±100 the full control effect.

| SMILES | AC50 | activity, negative = inhibition |
| --- | --- | --- |
| CCN1C/C(=C\c2cccc(C)c2)c2nc3ccccc3c(C(=O)O)c2C1 | inactive | – |
| COC(=O)[C@@]1(Cc2ccccc2)[C@H]2c3cc(C(=O)N4CCCC4)n(CCc4ccccn4)c3C[C@H]2CN1C(=O)c1ccccc1 | 25.1 µM (active) | – |
| O=C(O)Cc1cc(I)c(Oc2ccc(O)c(I)c2)c(I)c1 | – | -1.1% [at 25.6 µM] |
| CC(=O)NCCNc1nc(-c2ccc(C(=O)N(C)C)cc2)nc2ccccc12 | inactive | – |
| CCOc1ccc(NC(=O)c2oc3ccccc3c2NC(=O)CC)cc1 | 2.24 µM (active) | – |
| C#CCCCO/N=C1/C[C@@H](O)[C@@H](O)[C@@H]2[C@H]3C(=O)N(c4ccc(F)cc4F)C(=O)[C@@H]3CC[C@H]12 | – | 14.9% [at 11.4 µM] |
| N#CCCn1c(=O)c(CCc2ccccc2)nc2cnc(Nc3ccccc3)nc21 | inactive | – |
| CNc1nc(-c2ccccc2CN(C)C)nc2ccccc12 | inactive | – |
| CCSC[C@@H](N)C(=O)O | – | 17.8% [at 11.4 µM] |
| O=C(NNC(=O)c1ccccc1O)c1ccc(Cl)cc1 | inactive | – |
| Cn1c(N)nc2c(nc(OCc3ccccc3)n2[C@@H]2O[C@H](CO)[C@@H](O)[C@@H]2O)c1=O | – | -3.29% [at 11.4 µM] |
| O=S(=O)(N/N=C/c1ccc2c(c1)OCCO2)c1ccc(Cl)cc1 | 2.82 µM (active) | – |
| CN(C)c1ncc2nc(-c3cccc(C#N)c3)c(=O)n(C[C@H]3CCCO3)c2n1 | inactive | – |
| N=C(C[C@@H](O)COc1ccccc1-c1ccccc1)N1CCCCC1 | 31.6 µM (active) | – |
| CNC(=O)[C@H](C)[C@H]1C[C@]1(C)[C@H](NC(=O)OCc1ccccc1)c1ccccc1 | 1 µM (active) | – |
| OC(CCCN1CCCCC1)(c1ccccc1)c1ccccc1 | inactive | – |
| CSC1=N/C(=C\c2ccc(C)cc2)C(=O)S1 | 7.94 µM (active) | – |
| Clc1ccc(CSc2ncnc3c2ncn3[C@@H]2CCCCO2)cc1 | – | -40.6% [at 11.4 µM] |
| CCCCC(=O)NC(Nc1cc(C)ccn1)(C(=O)OCC)C(F)(F)F (stereo not drawn) | 1.41 µM (active) | – |
| Cc1cccc(NC(=S)N(CCc2nc3cc(C)c(C)cc3[nH]2)Cc2cccnc2)c1 | 3.16 µM (active) | – |
| N#Cc1cccc(-c2ccc3ncnc(NCc4ccccc4)c3c2)c1 | inactive | – |
| COc1ccc2c(c1)C(=O)N(c1ccccc1)C(=O)C2 | 11.2 µM (active) | – |
| COc1ccccc1-c1nnc(NC(C)=O)s1 | inactive | – |
| CC(=O)OC[C@H]1O[C@@H](ON=C(C)C)[C@H](OC(C)=O)[C@@H](OC(C)=O)[C@H]1OC(C)=O | – | 32.2% [at 11.4 µM] |

| SMILES | AC50 | activity, negative = inhibition |
| --- | --- | --- |
| O=C1c2ccccc2C2=Nc3ccccc3SC(c3ccccc3F)C12 (stereo not drawn) | 1.58 µM (active) | – |
| CCOC(=O)Cn1c(-c2ccccc2)nc2ccccc2c1=O | 7.08 µM (active) | – |
| Cc1ccc(C(=N)c2ccccc2Cc2cccc3ccccc23)c2ccccc12 | 1.26 µM (active) | – |
| COCCn1c(=O)c(C)nc2cnc(Nc3cccc(OC)c3)nc21 | inactive | – |
| Nc1ccc(C(=O)NCC(=O)O)cc1 | – | 5.57% [at 25.6 µM] |
| CC(C)(C)NC(=O)CN(Cc1cccs1)C(=O)CCC(=O)Nc1nccs1 | 7.94 µM (active) | – |
| CCOC(=O)COc1c(OC)cc(Cl)cc1C1Nc2ccccc2C(=O)N1c1ccc(F)cc1 (stereo not drawn) | 0.501 µM (active) | – |
| O=S(=O)(c1ccccc1)N1CN2CN(C1)CN(S(=O)(=O)c1ccccc1)C2 | – | -18.2% [at 11.4 µM] |
| Cc1ccc(-n2nc3c(c2NC(=O)c2cccs2)CSC3)cc1 | 7.94 µM (active) | – |
| Clc1ccccc1-c1ccc2ncnc(NCCN3CCOCC3)c2c1 | inactive | – |
| COc1cc(/C=N/O)cc(Br)c1OCc1cccc(Cl)c1 | 2 µM (active) | – |
| Cc1nn(CC(=O)NCCN2CCOCC2)c(C)c1[N+](=O)[O-] | inactive | – |
| CCNc1ncc2nc(-c3ccc(F)cc3)c(=O)n(CCOC)c2n1 | inactive | – |
| Cn1nc(C(F)(F)F)c(/C=N/OCc2c(Cl)cccc2Cl)c1Cl | 0.282 µM (active) | – |
| Cc1nc(-c2c(C(F)(F)F)noc2-c2ccc(O)cc2O)cs1 | 1.26 µM (active) | – |
| Cc1cc(CC(=O)O)n(C)c1C(=O)c1ccc(Cl)cc1 | inactive | – |
| CCOC(=S)SCC(=O)O | – | 38.2% [at 11.4 µM] |
| O=C(c1ccc(COc2ccc(F)cc2)o1)n1cccn1 | 3.55 µM (active) | – |
| Cn1c(=O)n(C)c2cc(/C=N/NC(=O)c3ccc(Cl)cc3Cl)ccc21 | 3.98 µM (active) | – |
| COc1c(/C=N/Nc2ccc([N+](=O)[O-])cc2[N+](=O)[O-])c(C)nn1-c1ccccc1 | inactive | – |
| O=C(/C=C/Nc1ccccc1)c1ccc(Oc2ncccn2)cc1 | 15.8 µM (active) | – |
| Cc1cc(N)n(-c2ccc3ccccc3c2)n1 | 25.1 µM (active) | – |
| COc1cccc(Nc2ncc3nc(-c4cccs4)c(=O)n(CCC#N)c3n2)c1 | inactive | – |
| O=C(Cn1cnc2ccccc2c1=O)NCCC(=O)Nc1ccc2c(c1)OCCO2 | inactive | – |

| SMILES | AC50 | activity, negative = inhibition |
| --- | --- | --- |
| Cc1cnc(CNc2ncnc3ccc(-c4ccoc4)cc23)cn1 | inactive | – |
| COc1cccc(-c2cc(NCc3ccccc3)ncn2)c1 | 7.94 µM (active) | – |
| CCc1cccc2c(C=C(C#N)C#N)cn(CC(=O)N3CCCC3)c12 | inactive | – |
| Fc1ccccc1NC(=S)NCCc1ccccc1 | 3.16 µM (active) | – |
| COc1ccc(-c2nc3cnc(N4CCNCC4)nc3n(Cc3ccc(F)cc3)c2=O)cc1 | inactive | – |
| O=C(NCCOC(=O)c1ccc(C(=O)OCCNC(=O)c2cccnc2)s1)c1cccnc1 | 7.94 µM (active) | – |
| CC(C)CCn1nnnc1C(c1ccc(F)cc1)N1CCN(C(=O)c2ccco2)CC1 (stereo not drawn) | 4.47 µM (active) | – |
| N[C@@H](CO)C(=O)NNCc1ccc(O)c(O)c1O | inactive | – |
| C=C(CC)C(=O)c1ccc(OCC(=O)O)c(Cl)c1Cl | – | -9.62% [at 25.6 µM] |
| CN1CCN(c2ncc3nc(-c4cccc(C#N)c4)c(=O)n(CCC#N)c3n2)CC1 | inactive | – |
| O=c1cc(CN2CCN(c3ccc(F)cc3)CC2)c2cc3c(cc2o1)CCCC3 | inactive | – |
| Cc1ccc2nc(NC(=O)CSCC(=O)OCC(=O)c3ccc(Br)cc3)sc2c1 | 8.91 µM (active) | – |
| CCCC[C@@H]1CN2[C@H](c3ccc(Br)cc3)[C@@H](C)CC[C@H]2C(=O)O1 | – | -43.3% [at 11.4 µM] |
| Clc1ccccc1NN(Cc1ccccn1)c1ccccc1Cl | 3.98 µM (active) | – |
| CCOC(=O)c1cccc2c1-c1ccccc1/C2=N/O | 7.94 µM (active) | – |
| CC(=O)Nc1ccc(N2CCCCC2)cc1 | 31.6 µM (active) | – |
| CN(C)c1ncc2nc(CCc3ccccc3)c(=O)n(CCC#N)c2n1 | 10 µM (active) | – |
| COc1ccccc1C(=O)O/N=C1/CCCc2c1ccc(OC)c2[N+](=O)[O-] | 0.631 µM (active) | – |
| C/C(CCN1CCCCc2nc(C)c(C)cc21)=N\OC[C@@H](O)COCc1ccco1 | – | 11% [at 11.4 µM] |
| CCN(CC)CCNc1ccc(CO)c2sc3ccccc3c(=O)c12 | inactive | – |
| CC(C)NC[C@H](O)c1cc(O)cc(O)c1 | inactive | – |
| CC(=O)Nc1ccc(S(=O)(=O)NCCc2ccc(F)cc2)cc1 | 5.01 µM (active) | – |
| Cn1cccc1C(=O)N1CCC2(CC1)CN(c1ccncc1)C2 | 1.26 µM (active) | – |
| O=C(CCc1ccccc1)NNC(=O)C1CCCCC1 | 25.1 µM (active) | – |

| SMILES | AC50 | activity, negative = inhibition |
| --- | --- | --- |
| CCOc1cc(C2CC(=O)c3c(ccc4ccccc34)N2)ccc1O (stereo not drawn) | 5.01 µM (active) | – |
| Cc1onc(C(=O)/C=C/N(C)C)c1C(=O)Nc1nccs1 | inactive | – |
| Cc1cccc(Cn2ncc(Cl)c(Cl)c2=O)c1 | 8.91 µM (active) | – |
| CN1CCC2(CC1)C1CN(C)CC=C1C(C#N)=C(N)C2(C#N)C#N (stereo not drawn) | inactive | – |
| Cc1nc2cnc(N(C)C)nc2n(Cc2cccs2)c1=O | inactive | – |
| O=c1onc2n1-c1cc(Br)ccc1OC2 | inactive | – |
| Cn1cc([N+](=O)[O-])c(C(=O)Nc2cc(Oc3cccnc3)cc([N+](=O)[O-])c2)n1 | 7.94 µM (active) | – |
| CCCCN1C(=O)C(NC(=O)C2CC2)(C(F)(F)F)C2=C1CC(C)(C)CC2=O (stereo not drawn) | 20 µM (active) | – |
| C/C(=N\NC(=O)c1ccc(Cl)cc1)c1cccc(NC(=O)C(C)C)c1 | 17.8 µM (active) | – |
| O=C(O)CCNc1ccccc1C(=O)O | – | 16.3% [at 11.4 µM] |
| O=C(Oc1ccc2c(c1)CN(Cc1ccccc1)CO2)c1ccccc1 | – | -25.4% [at 11.4 µM] |
| Cc1ccc(N=Cc2cc(C)n(C3CCCC3)c2C)cc1 | 17.8 µM (active) | – |
| CC1CC(C)CN(C/C=C/c2ccccc2[N+](=O)[O-])C1 (stereo not drawn) | 7.08 µM (active) | – |
| COc1c(C)c2c(c(O)c1C/C=C(\C)CCC(=O)O)C(=O)OC2 | inactive | – |
| O=C(N/N=C/c1ccccn1)c1ccco1 | inactive | – |
| CCCCCCCCCCCCCCCCCCNC(=O)OC[C@@H](COP(=O)([O-])OCC[n+]1ccsc1)OC | inactive | – |
| CC1CCC(NC(=O)CC(C)(C)Cc2nc3ccccc3c(=O)[nH]2)CC1 (stereo not drawn) | 6.31 µM (active) | – |
| CS(=O)(=O)Nc1cccc(-c2nc(Nc3ccc(F)cc3)c3ccccc3n2)c1 | 7.94 µM (active) | – |
| CS(=O)(=O)N1CCC2(CCN(C(c3ccccc3)c3ccccc3)CC2)CC1 | inactive | – |
| Fc1ccc(Nc2ccnc(-c3ccc4c(c3)OCO4)n2)cc1 | 2 µM (active) | – |
| CCNc1ncc2nc(C)c(=O)n(CCc3ccccc3)c2n1 | 0.316 µM (active) | – |
